Measurements taken from PubChem BioAssay (Tox21).
Values joined by “and” are separate entries in the source; they are usually repeats but may differ in a detail not shown here. Equal entries are not always repeated. Results filed as inconclusive are left out. Where a call stands in place of a potency, no number is given. Active and inactive are the calls of the source. Unless noted, calls follow the shape of the dose curve; as a rule, active = well fitted curve in the direction sought with a large enough effect in the repeat runs; inconclusive = weak or mixed curves; inactive = no such curve, though single readings can be large; an effect the other way counts as inactive or inconclusive.

Tests used:
[1] = qHTS assay for small molecule agonists of the p53 signaling pathway (AID 651631; calls by dose curve; also: nearly all actives have a fitted effect of over 15% in size)
How it was run: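 Agonist mode screen using a stably integrated beta-lactamase gene under p53 response elements in HCT-116 cells. Compound exposure lasts 16 h at 37 °C; fluorescence intensity is measured following 2 h FRET substrate loading.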

[2] = qHTS assay for small molecules that induce genotoxicity in human embryonic kidney cells expressing luciferase-tagged ATAD5 (AID 651632); also: nearly all actives have a fitted effect of over 15% in size
How it was run: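 Luminescent reporter readout, HEK293T ATAD5-luc line: 16 hr drug exposure (37C, 5% CO2) followed by Amplite, 30 min RT.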

[3] = qHTS assay for small molecule agonists of the p53 signaling pathway - cell viability (AID 651633; calls by dose curve;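 also: p53RE-bla HCT reporter cells with a stable beta-lactamase p53 reporter; series mostly up to about 83 µM; nearly all actives have a fitted effect of over 30% in size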)
How it was run: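 p53RE-bla cells, seeded at 4,000 per well and rested 5 h at 37 C/5% CO2, received compounds in DMSO for 16 h at 37 C. CellTiter-Glo was then added, and luminescence was read after 30 min at room temperature to gauge cytotoxicity.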

[4] = qHTS assay for small molecules that induce genotoxicity in human embryonic kidney cells expressing luciferase-tagged ATAD5 - cell viability (AID 651634; calls by dose curve; also: nearly all actives have a fitted effect of over 25% in size; also: potency is read from the fitted curve at half-maximal effect)
How it was run: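 Viability read: CellTiter-Fluor fluorescence, 30 min at 37C. Cells: HEK293T, luciferase-tagged ATAD5. Exposure: 15.5 hr, 37C, 5% CO2, compound or DMSO vehicle.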

[5] = qHTS assay for small molecule disruptors of the mitochondrial membrane potential - cell viability (AID 720634; calls by dose curve; also: nearly all actives have a fitted effect of over 20% in size; also: potency is read from the fitted curve at half-maximal effect)
How it was run: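 HepG2, 1 hr compound, 37 C. ATP luminescence via CellTiter-Glo, 30 min RT, same well as m-MPI.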

[6] = qHTS assay for small molecule disruptors of the mitochondrial membrane potential (AID 720635); also: potency is read from the fitted curve at half-maximal effect
How it was run: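 HepG2 cells (2,000/well) attached overnight at 37C, then took compound for 1 hr at 37C, 5% CO2. Mito-MPS dye was added for 30 min; fluorescence was read at 490/535 nm (monomers) and 540/590 nm (aggregates).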

[7] = qHTS assay to test for compound auto fluorescence at 590 nm (red) in HepG2 cells (AID 720674)
How it was run: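 Rose Bengal sodium served as the red fluorophore standard. HepG2 monolayers (overnight attachment, MEM with 10% FBS) were exposed to test compounds for 1 hr at 37 C and read at Ex 540/Em 590 nm.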

[8] = qHTS assay to test for compound auto fluorescence at 535 nm (green) in HepG2 cells (AID 720675)
[9] = qHTS assay to test for compound auto fluorescence at 460 nm (blue) in HEK293 cells (AID 720678)
How it was run: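 Blue-channel (Ex/Em 405/460 nm) intensity measured in HEK293 cultures after overnight compound exposure at 37C; signal expressed relative to triamterene. Cells plated 2,000 per well in 10% dialyzed FBS medium and allowed 4-5 hr to attach.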

[10] = qHTS assay to test for compound auto fluorescence at 590 nm (red) in HEK293 cells (AID 720679)
How it was run: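 Red-channel autofluorescence (Ex/Em 540/590 nm; Rose Bengal sodium reference) was measured after overnight 37C, 5% CO2 exposure of attached HEK293 cells, 2,000 per well in medium with 10% dialyzed FBS.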

[11] = qHTS assay to test for compound auto fluorescence at 460 nm (blue) in HEK293 cell free culture (AID 720681)
How it was run: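 Test compounds were pinned into cell-free culture medium (DMEM with 10% FBS) and fluorescence was read directly at Ex/Em 405/460 nm. Signals were expressed as fluorescence equivalents of triamterene, with DMSO vehicle as control.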

[12] = qHTS assay to test for compound auto fluorescence at 535 nm (green) in HEK293 cell free culture (AID 720682)
How it was run: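 No cells present: wells hold DMEM supplemented with 10% FBS, into which compound or vehicle is pinned. Green emission is then recorded (485 nm excitation, 535 nm emission) and scaled to fluorescein.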

[13] = qHTS assay to test for compound auto fluorescence at 590 nm (red) in HEK293 cell free culture (AID 720683)
How it was run: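 Tox21 10K library compounds were pinned into cell-free DMEM with 10% FBS and fluorescence was read at excitation 540 nm. Activity is expressed as Rose Bengal sodium equivalency.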

[14] = qHTS assay to test for compound auto fluorescence at 460 nm (blue) in HepG2 cell free culture (AID 720685)
How it was run: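 Compound (23 nL) or DMSO pinned into cell-free MEM with 10% FBS; blue fluorescence read at 405/460 nm excitation/emission, expressed as auto-fluorescence equivalency to triamterene.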

[15] = qHTS assay to test for compound auto fluorescence at 535 nm (green) in HepG2 cell free culture (AID 720686)
[16] = qHTS assay to test for compound auto fluorescence at 460 nm (blue) in HepG2 cells (AID 720687)
How it was run: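 Cells (2,000/well in MEM with 10% FBS) attached overnight at 37 C, then were exposed to compound or DMSO for 1 hr at 37 C, 5% CO2. Fluorescence read at Ex/Em 405/460 nm, expressed as triamterene-equivalent signal.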

[17] = qHTS assay to test for compound auto fluorescence at 535 nm (green) in HEK293 cells (AID 720680)
[18] = qHTS assay to test for compound auto fluorescence at 590 nm (red) in HepG2 cell free culture (AID 720684)
How it was run: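 Measured in medium alone (MEM containing 10% FBS) following pintool addition of compound; emission at 590 nm with 540 nm excitation, referenced to Rose Bengal sodium.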

[19] = biological target: Glucocorticoid receptor (Homo sapiens) (UniProt P04150); assay: qHTS assay to identify small molecule agonists of the glucocorticoid receptor (GR) signaling pathway (AID 720691; active = well fitted activation curve with a large enough effect in the signal ratio in the repeat runs, not every such curve was filed as active; the % refers to the signal ratio)
How it was run: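 qHTS in GR-bla HeLa cells: 4 h settling at 37 C/5% CO2, 18 h compound incubation at 37 C, 2 h LiveBLAzer B/G FRET substrate at room temperature, fluorescence intensity measured.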

[20] = biological target: Glucocorticoid receptor (Homo sapiens) (UniProt P04150); assay: qHTS assay to identify small molecule antagonists of the glucocorticoid receptor (GR) signaling pathway (AID 720692; active = well fitted inhibition curve with a large enough effect in the signal ratio in the repeat runs, not every such curve was filed as active; the % refers to the signal ratio)
How it was run: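 Inhibition of glucocorticoid signalling is measured in HeLa cells with a GRE-controlled beta-lactamase reporter; cells are co-treated with compound and 5 nM dexamethasone (final) for 18 h before FRET substrate readout.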

Chain of Glucocorticoid receptor (Homo sapiens) (P04150 whole entry, looked up): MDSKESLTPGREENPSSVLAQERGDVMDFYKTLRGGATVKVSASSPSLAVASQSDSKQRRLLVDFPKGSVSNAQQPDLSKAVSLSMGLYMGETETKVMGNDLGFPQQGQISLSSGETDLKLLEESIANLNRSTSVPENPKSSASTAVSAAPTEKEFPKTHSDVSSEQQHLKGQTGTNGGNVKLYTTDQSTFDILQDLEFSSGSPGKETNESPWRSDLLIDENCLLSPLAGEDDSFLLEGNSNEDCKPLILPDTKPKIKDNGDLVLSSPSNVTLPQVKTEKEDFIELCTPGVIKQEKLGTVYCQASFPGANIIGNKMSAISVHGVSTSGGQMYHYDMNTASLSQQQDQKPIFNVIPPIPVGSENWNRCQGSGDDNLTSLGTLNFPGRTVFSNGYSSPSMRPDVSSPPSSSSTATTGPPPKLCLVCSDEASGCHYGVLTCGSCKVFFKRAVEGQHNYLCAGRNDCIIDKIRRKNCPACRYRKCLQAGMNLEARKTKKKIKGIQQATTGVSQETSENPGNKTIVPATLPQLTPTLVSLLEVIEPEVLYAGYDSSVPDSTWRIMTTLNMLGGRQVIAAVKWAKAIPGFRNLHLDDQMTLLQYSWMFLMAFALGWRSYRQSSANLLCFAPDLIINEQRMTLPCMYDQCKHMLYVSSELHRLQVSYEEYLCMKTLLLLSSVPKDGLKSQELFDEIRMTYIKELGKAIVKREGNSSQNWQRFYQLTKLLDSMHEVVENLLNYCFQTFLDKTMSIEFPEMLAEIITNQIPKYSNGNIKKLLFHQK

Row | SMILES | Potency [1] | Potency [2] | Potency [3] | Potency [4] | Potency [5] | Potency [6] | outcome [7] | outcome [8] | outcome [9] | outcome [10] | outcome [11] | outcome [12] | outcome [13] | outcome [14] | outcome [15] | outcome [16] | outcome [17] | outcome [18] | Potency [19] | Potency [20]
1 | Nc1ccncc1 | inactive | inactive | inactive | inactive | inactive | inactive | inactive | inactive | inactive | inactive | inactive | inactive | inactive | inactive | inactive | inactive |  |  |  | 
2 | Cc1ccccc1[N+](=O)[O-] | inactive | inactive | inactive | inactive | inactive | inactive | inactive | inactive | inactive | inactive | inactive |  | inactive | inactive | inactive | inactive | inactive | inactive | inactive | inactive
3 | CCOc1cc(C=O)ccc1O | inactive | inactive | inactive | inactive | inactive | inactive | inactive |  | inactive | inactive | inactive | inactive | inactive | inactive | inactive | inactive | inactive | inactive | inactive | inactive
4 | O=[N+]([O-])c1ccc(O)c([N+](=O)[O-])c1 | inactive | inactive | inactive | 27.4 µM (active) and 27.3 µM (active) | 10.9 µM (active) | 689 nM (active) and 545 nM (active) | inactive | inactive | inactive | inactive | inactive | inactive | inactive | inactive | inactive | inactive | inactive | inactive |  | 
5 | CNC(=O)Oc1cccc2c1OC(C)(C)O2 | inactive | inactive | inactive | inactive | inactive | inactive | inactive | inactive | inactive | inactive | inactive | inactive | inactive | inactive | inactive | inactive | inactive | inactive | inactive | 
6 | CCN(CC)C(=O)SCc1ccc(Cl)cc1 | inactive | inactive | inactive | inactive | inactive | 19.9 µM (active) and 12.2 µM (active) | inactive |  | inactive | inactive | inactive | inactive | inactive | inactive | inactive | inactive | inactive | inactive | inactive | inactive
7 | c1nc[nH]n1 | inactive | inactive | inactive | inactive | inactive | inactive | inactive | inactive | inactive | inactive | inactive | inactive | inactive | inactive | inactive | inactive |  | inactive | inactive | inactive
8 | O=C1C=CC(=O)C=C1 | inactive | inactive | inactive | inactive | inactive | inactive | inactive | inactive | inactive | inactive | inactive |  | inactive | inactive | inactive | inactive |  | inactive |  | 
9 | NCc1cccnc1 | inactive | inactive | inactive | inactive | inactive | inactive | inactive | inactive | inactive | inactive | inactive |  | inactive | inactive | inactive | inactive | inactive |  |  | 
10 | CCCCCCCCOC(=O)c1ccccc1C(=O)OCCCCCCCC | inactive | inactive | inactive | inactive | inactive | inactive | inactive | inactive | inactive | inactive | inactive | inactive | inactive | inactive | inactive | inactive | inactive | inactive |  | 
11 | CN(C)C(=O)Nc1ccc(Cl)cc1 | inactive | inactive | inactive | inactive | inactive | inactive | inactive | inactive | inactive | inactive | inactive | inactive | inactive | inactive | inactive | inactive | inactive |  | inactive | inactive
12 | c1ccc(N=Nc2ccccc2)cc1 | inactive | inactive | inactive | inactive | inactive | inactive | inactive | inactive | inactive | inactive | inactive |  | inactive | inactive | inactive | inactive |  |  | inactive | inactive
13 | COC(=O)c1sccc1S(=O)(=O)NC(=O)Nc1nc(C)nc(OC)n1 | inactive | inactive | inactive | inactive | inactive | inactive | inactive |  | inactive | inactive | inactive | inactive | inactive | inactive | inactive | inactive | inactive | inactive | inactive | inactive
14 | O=Cc1ccco1 | inactive | inactive | inactive | inactive | inactive | inactive | inactive | inactive | inactive | inactive | inactive | inactive | inactive | inactive | inactive | inactive |  | inactive |  | 
